Assay [1] is described as follows: rapamycin-like changes in RPL19A-GFP expression – cell-based, S. cerevisiae, multiplex flow cytometry, primary screen (AID 1862; in the data active = percent of DMSO control GFP below about 86%;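 also: lower values mimic rapamycin by blocking the RPL19A rise seen in DMSO cells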). The following applies: S. cerevisiae RPL19A-GFP strain, flow cytometry fluorescence, 3 h; at 10 µM; stronger effect = lower value. In general terms: In flow cytometry, cells or beads pass a laser one at a time.
Assay [2] in a line: TOR pathway GLN3 branch reporter MEP2-GFP changes – S. cerevisiae, multiplex flow cytometry, primary screen (AID 1867;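 active = GFP response, as percent of the DMSO control, above the screen-wide mean plus 3 SD, about 139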;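 also: median GFP channel fluorescence of barcode-gated MEP2-GFP cells measured by flow cytometry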). The conditions noted are these: S. cerevisiae MEP2-GFP strain, 3 h, at 10 µM, stronger effect = higher value, 100% means same as DMSO wells.
Assay [3] can be described thus: TOR pathway RTG branch CIT2 reporter changes – S. cerevisiae, GFP fusion, multiplex flow cytometry, primary screen (AID 1870).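 Also: barcoded CIT2-GFP strain pooled with four other GFP strains with rapamycin as positive control; median GFP fluorescence per well over plate mean of DMSO wells so 100% = DMSO.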 The following applies: S. cerevisiae CIT2-GFP expression, 3 h, at 10 µM, stronger effect = higher value.
Assay [4] can be described thus: TOR pathway LAP4-GFP level changes – S. cerevisiae, multiplex flow cytometry, primary screen (AID 1873;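 active = GFP signal, as percent of the solvent control, above the screen mean plus 3 SD, about 149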). The conditions noted are these: S. cerevisiae LAP4-GFP expression, 3 h, at 10 µM, stronger effect = higher value.
The nature of assay [5]: yeast AGP1-GFP level changes, GLN3 branch – cell-based, multiplex flow cytometry, S. cerevisiae, primary screen (AID 1887;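 active = GFP signal above the screen-wide mean plus 3 SD, that is over about 124.5% of the solvent control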;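 also: AGP1-GFP fusion strain of S. cerevisiae within a five-strain barcoded multiplex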). The conditions noted are these: 3 h, at 10 µM, stronger effect = higher value.
Assay [6] can be described thus: reduced mouse 2C T cell binding to pMHC/ICAM-1 vesicles – MLPCN validation set, flow cytometry, LFA-1/ICAM-1 modulator project, pilot screen (AID 2523;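 active = response below a set limit, under 55% cells CD8-positive and vesicle-bound, and CD8 cells' 90th-percentile brightness under 279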;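 as to vesicle binding response: mean PE anti-B7-1 fluorescence of CD8+ cells relative to row control; 100% = QL9-loaded vesicles with DMSO vehicle in the same plate row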). The following applies: 2C mouse CD8+ T cells, at 7 µM, stronger effect = lower value; double positive events: measured here: CD8+/vesicle+ event percentage.
The target in assay [7] is Integrin beta-1 (Homo sapiens) + Integrin alpha-4 (Homo sapiens) (UniProt P13612+P05556). In words: alpha4beta1 integrin LIBS antibody binding reduction – U937 cells, HUTS-21 mAb, flow cytometry, validation set, VLA-4 allosteric modulator project, pilot screen (AID 2674;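 active = inhibition above 50%, about 3 SD of the validation set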;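 also: antibody binding induced by the VLA-4 ligand LDV present at three times its Kd; 0% = LDV ligand with antibody and no compound and 100% = antibody without LDV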). The following applies: HUTS-21 LIBS mAb binding, at 6.7 µM, stronger effect = higher value, binding induced by LDV ligand.

Assay [8] in a line: calorie-restriction mimetic ROS inhibitors, yeast – validation compound set, pilot screen (AID 2706;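 active = superoxide response below 65% of plate, a cut near 3 SD across the whole screen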;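 also: yeast exposed to compound for one week at 30 degrees C before staining; 100% = mean of all compound wells on the same plate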). The conditions noted are these: S. cerevisiae aging, superoxide DHE fluorescence; at 10 µM; stronger effect = lower value.
Assay [9] has as its target Beta-adrenergic receptor kinase 1 (Homo sapiens) (UniProt P25098). In words: GRK2 binders displacing RNA aptamer, biochemical, validation, human GRK2, bead flow cytometry (AID 488806;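 active = aptamer binding inhibition above 30%, about 3 SD of noise from non-fluorescent compounds; inactive = inhibition at or below 30%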). The conditions noted are these: bead-bound GRK2, FAM-aptamer displacement, at 10 µM, stronger effect = higher value.
The target in assay [10] is Beta-2 adrenergic receptor (Homo sapiens) (UniProt P07550). The assay is described as follows: agonist-induced loss of surface beta2AR – cell-based, FAP fluorogen, flow cytometry, validation set, pilot screen (AID 504459;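 active = percent response above 42, roughly 3 SD of non-fluorescent test compounds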;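 also: agonist-driven loss of surface beta2AR via internalization measured by FAP dye flow cytometry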). The following applies: Am2.2-beta2AR cells, at 10 µM, stronger effect = higher value.
Assay [11] deals with AP-2 complex subunit beta (Homo sapiens) (UniProt P63010). The assay is described as follows: beta-arrestin/AP2 interaction blockers – biochemical, validation set, GST-AP2 beads, flow cytometry, pilot screen (AID 504541;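 active = inhibition above 54%, about 3 SD of non-fluorescent compounds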;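 also: AP2 carries R879A mutation and is captured from E. coli lysate; bead-bound FITC arrestin peptide fluorescence measuring arrestin peptide binding to AP2; 0% = DMSO wells and 100% = excess unlabeled arrestin peptide control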). The following applies: FITC arrestin peptide, at 10 µM, stronger effect = higher value, AP2 beta2 appendage fragment, R879A mutant.
Assay [12] is described as follows: cytosolic pH regulators acting via V-ATPase – S. cerevisiae, pHLuorin, HTS validation (AID 504600; in the data active = response above about 15%;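 also: plate controls were DMSO for no effect and reference compound for full effect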). The following applies: V-ATPase proton transport, at 10 µM, stronger effect = higher value.
The subject of assay [13] is anti-desmoglein-3 scFv antibody binding to human DSG3. In words: blockers of pathogenic pemphigus antibody–desmoglein-3 binding – biochemical, validation compound set, bead-based, flow cytometry, pilot screen (AID 588368;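 active = binding below the plate cutoff, the plate median minus 3 SD, with a reading above zero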;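 also: signal is the median channel fluorescence of bead-bound GFP antibody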). The conditions noted are these: Protein G beads, DSG3-Fc, scFv-GFP binding, at 10 µM, stronger effect = lower value.
Assay [14] can be described thus: Nile Red efflux blockade in pump-expressing yeast – validation compound set, multiplex, phenotypic, pilot screen (AID 588506;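 active = efflux inhibition above 0.42, the validation set average plus 4 SD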;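 also: Nile Red retained in cells so higher fluorescence means more efflux inhibition; 0 = negative control wells and 1 = enniatin B 25 µM full block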). The conditions noted are these: S. cerevisiae pump-expressing triplex, Nile Red efflux flow cytometry; at 10 µM; stronger effect = higher value; the pumps come from Candida albicans.
In assay [15] the target is ATP-binding cassette sub-family B member 6 (Homo sapiens) (UniProt Q9NP58). In words: blockers of ABCB6-driven porphyrin uptake – K562-ABCB6 cells, flow cytometry, validation set, pilot screen (AID 588550;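 active = inhibition above the screen-wide mean plus 3 SD, about 51%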;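 also: 0% = DMSO wells and 100% = benzethonium chloride 70 µM positive control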). The conditions noted are these: K562-ABCB6 porphyrin accumulation, 1 h, at 10 µM, stronger effect = higher value.
The nature of assay [16]: AML differentiation inducers, ER-HoxA9 marrow cells – cell-based, GFP/MAC1 double positive, flow cytometry, validation set, primary screen (AID 588685;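 active = differentiation response of at least 50%, scaled between solvent and reference control, from cells with both markers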;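 also: compound exposure lasts four days before antibody staining and flow analysis; 0% = DMSO wells and 100% = 5 µM fulvestrant positive control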). The following applies: stronger effect = higher value, normalized: vehicle 0, fulvestrant 100.

Inconclusive results are not listed. Activity calls are given as the source filed them.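 The calls were made as follows, unless noted: active = percent response above a set limit, the screen-wide mean plus 3 SD (cut at about 130% in these data); inactive = the rest.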

Chain of Beta-adrenergic receptor kinase 1 (Homo sapiens) (P25098 whole entry, looked up): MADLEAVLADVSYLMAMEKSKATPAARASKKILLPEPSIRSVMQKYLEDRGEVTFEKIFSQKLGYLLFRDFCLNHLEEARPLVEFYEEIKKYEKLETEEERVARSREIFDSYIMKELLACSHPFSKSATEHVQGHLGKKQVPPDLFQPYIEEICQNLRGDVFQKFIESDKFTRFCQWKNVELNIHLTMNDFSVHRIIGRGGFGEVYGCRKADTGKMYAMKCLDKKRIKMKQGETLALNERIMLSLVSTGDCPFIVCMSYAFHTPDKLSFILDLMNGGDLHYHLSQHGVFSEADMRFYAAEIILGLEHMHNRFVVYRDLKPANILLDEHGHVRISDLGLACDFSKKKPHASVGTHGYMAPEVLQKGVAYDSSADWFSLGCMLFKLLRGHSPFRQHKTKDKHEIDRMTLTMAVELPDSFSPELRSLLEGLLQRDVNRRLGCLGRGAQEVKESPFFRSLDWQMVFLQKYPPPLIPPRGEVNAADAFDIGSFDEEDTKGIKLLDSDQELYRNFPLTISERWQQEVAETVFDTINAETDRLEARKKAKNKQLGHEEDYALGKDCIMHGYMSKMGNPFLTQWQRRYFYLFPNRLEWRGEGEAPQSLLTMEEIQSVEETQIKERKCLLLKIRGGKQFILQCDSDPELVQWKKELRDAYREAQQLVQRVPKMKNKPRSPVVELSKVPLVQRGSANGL
Chain of ATP-binding cassette sub-family B member 6 (Homo sapiens) (Q9NP58 whole entry, looked up): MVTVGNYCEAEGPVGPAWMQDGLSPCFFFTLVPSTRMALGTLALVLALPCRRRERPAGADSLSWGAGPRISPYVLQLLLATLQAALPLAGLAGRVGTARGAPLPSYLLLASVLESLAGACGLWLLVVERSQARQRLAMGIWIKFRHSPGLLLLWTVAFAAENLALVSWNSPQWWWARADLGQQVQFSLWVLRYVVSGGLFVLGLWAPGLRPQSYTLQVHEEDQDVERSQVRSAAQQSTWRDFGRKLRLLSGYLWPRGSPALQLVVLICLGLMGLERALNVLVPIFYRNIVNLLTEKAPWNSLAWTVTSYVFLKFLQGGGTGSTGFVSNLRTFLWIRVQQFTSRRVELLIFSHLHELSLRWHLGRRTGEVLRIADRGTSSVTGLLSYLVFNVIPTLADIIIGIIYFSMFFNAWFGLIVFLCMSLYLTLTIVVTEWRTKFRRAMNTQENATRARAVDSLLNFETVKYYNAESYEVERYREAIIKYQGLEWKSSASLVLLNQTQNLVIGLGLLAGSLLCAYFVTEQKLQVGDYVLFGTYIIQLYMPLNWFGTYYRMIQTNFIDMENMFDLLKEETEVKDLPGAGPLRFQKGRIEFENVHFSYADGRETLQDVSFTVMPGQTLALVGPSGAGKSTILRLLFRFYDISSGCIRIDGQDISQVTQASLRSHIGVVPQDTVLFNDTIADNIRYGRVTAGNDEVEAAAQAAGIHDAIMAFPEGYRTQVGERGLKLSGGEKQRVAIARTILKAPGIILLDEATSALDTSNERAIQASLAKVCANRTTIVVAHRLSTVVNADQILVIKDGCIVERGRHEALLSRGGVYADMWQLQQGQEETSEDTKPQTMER
Chain of AP-2 complex subunit beta (Homo sapiens) (P63010 whole entry, looked up, the tested form may be a part, one chain of several): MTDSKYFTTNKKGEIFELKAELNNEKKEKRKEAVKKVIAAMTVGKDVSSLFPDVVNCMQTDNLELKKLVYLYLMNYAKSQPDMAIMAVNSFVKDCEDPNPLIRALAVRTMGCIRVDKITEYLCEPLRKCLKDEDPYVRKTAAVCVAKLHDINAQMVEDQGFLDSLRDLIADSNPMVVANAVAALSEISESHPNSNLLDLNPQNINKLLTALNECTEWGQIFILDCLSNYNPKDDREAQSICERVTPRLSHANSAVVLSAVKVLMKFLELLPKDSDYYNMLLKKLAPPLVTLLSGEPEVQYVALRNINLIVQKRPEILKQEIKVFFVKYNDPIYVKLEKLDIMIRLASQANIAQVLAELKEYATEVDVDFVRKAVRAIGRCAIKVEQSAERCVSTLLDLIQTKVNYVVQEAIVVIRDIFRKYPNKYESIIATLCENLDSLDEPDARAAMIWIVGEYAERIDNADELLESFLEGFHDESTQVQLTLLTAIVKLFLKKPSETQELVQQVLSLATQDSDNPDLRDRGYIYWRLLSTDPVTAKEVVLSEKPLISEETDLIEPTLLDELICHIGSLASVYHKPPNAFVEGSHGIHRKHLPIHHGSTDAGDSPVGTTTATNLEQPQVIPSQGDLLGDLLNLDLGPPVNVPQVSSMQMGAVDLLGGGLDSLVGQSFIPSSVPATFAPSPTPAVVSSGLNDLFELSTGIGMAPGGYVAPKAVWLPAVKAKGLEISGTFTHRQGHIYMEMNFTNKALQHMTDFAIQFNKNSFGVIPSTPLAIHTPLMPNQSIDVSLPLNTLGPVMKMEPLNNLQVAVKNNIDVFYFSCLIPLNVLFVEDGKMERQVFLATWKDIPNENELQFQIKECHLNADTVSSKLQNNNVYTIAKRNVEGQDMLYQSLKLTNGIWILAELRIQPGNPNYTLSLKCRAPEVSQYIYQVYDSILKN
Chain of Beta-2 adrenergic receptor (Homo sapiens) (P07550 whole entry, looked up): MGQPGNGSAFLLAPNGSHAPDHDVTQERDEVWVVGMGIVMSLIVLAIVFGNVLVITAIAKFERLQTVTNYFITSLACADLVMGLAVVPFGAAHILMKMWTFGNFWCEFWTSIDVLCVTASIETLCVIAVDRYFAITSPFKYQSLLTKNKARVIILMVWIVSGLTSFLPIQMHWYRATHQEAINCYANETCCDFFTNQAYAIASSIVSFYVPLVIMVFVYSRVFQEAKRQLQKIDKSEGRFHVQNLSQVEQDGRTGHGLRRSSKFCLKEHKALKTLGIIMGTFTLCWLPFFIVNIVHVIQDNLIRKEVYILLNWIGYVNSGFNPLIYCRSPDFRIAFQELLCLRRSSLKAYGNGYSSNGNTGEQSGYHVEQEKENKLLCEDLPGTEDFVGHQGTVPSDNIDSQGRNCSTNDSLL
Chain of Integrin beta-1 (Homo sapiens) + Integrin alpha-4 (Homo sapiens) (P05556 whole entry, looked up): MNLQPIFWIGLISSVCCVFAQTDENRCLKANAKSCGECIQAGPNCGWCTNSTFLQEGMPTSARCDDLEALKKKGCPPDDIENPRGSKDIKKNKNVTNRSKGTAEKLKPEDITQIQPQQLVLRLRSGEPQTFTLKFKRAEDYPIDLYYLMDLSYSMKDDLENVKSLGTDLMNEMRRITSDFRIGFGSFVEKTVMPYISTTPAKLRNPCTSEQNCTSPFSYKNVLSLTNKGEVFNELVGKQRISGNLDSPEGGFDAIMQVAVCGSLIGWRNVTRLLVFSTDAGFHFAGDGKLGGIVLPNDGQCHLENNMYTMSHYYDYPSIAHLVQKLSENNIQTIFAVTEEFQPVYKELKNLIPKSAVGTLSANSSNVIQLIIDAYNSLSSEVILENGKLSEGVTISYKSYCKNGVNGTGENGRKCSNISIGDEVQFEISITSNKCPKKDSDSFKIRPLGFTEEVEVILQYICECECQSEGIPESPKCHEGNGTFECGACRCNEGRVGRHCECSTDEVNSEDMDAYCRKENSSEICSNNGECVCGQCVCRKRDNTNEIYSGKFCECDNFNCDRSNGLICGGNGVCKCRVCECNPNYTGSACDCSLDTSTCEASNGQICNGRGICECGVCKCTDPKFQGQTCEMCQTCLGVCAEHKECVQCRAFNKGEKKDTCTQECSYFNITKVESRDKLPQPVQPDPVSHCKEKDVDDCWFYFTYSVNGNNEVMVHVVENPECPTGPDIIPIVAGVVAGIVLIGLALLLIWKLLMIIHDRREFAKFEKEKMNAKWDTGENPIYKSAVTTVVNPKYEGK
Chain of Integrin beta-1 (Homo sapiens) + Integrin alpha-4 (Homo sapiens) (P13612 whole entry, looked up): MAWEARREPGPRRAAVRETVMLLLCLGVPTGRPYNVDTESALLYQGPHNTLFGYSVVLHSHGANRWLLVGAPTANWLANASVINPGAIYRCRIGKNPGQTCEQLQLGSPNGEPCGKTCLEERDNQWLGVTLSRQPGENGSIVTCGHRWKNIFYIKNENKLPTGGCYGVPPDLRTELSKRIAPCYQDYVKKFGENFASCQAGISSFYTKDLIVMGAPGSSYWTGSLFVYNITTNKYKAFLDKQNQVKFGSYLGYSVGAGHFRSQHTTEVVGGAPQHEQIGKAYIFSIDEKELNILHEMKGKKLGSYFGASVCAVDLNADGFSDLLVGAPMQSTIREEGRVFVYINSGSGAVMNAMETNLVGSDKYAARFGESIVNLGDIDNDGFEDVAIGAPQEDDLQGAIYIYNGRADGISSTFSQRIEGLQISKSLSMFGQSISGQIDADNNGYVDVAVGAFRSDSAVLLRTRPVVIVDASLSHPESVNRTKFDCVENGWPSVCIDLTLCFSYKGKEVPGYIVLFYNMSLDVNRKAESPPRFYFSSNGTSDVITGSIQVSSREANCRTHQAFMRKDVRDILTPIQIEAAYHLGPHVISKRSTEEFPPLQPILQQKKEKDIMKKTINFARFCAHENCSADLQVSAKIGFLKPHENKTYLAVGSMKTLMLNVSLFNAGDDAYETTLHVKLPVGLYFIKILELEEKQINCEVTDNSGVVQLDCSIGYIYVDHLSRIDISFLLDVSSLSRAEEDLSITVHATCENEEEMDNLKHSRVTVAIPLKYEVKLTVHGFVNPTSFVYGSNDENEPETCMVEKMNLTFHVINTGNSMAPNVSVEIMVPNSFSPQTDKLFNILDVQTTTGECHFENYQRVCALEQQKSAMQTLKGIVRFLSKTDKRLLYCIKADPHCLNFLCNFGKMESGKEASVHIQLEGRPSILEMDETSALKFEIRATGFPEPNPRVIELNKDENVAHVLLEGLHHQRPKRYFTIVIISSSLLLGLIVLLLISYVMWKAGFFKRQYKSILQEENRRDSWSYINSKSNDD

As usually defined, the inhibition is the drop in the measured response relative to a control, in per cent. For `O=C(Oc1ccc2c3c(c(=O)oc2c1)CCCC3)c1ccco1`, in assay [1], the percent of DMSO control GFP is 101% (inactive). Besides, the figures for the GFP response vs DMSO in [2] and in assay [4] were 101% (inactive) and 102% (inactive), respectively. Also, the percent response of DMSO control in assay [3] is 96% (inactive). Also, the GFP response, % of DMSO in assay [5] was 85% (inactive). The compound also yielded a double positive events in assay [6] of 62.5%. The vesicle binding response in assay [6] was 126% (inactive). Besides, the inhibition in assay [7] is -6.04% (inactive); in [11] it was 11.5% (inactive); in assay [15], 6% (inactive). For the same compound, the superoxide response (% of plate) in [8] was 99.3% (inactive). In assay [9], the aptamer binding inhibition was 5% (inactive). Moreover, the response in assay [10] was 5.57% (inactive); in assay [12], 0.75% (inactive). The binding (% of control) in assay [13] was 96.5% (inactive). Also, in assay [14], the efflux inhibition (fraction of control) was 0.62 (active). Moreover, in [16], the differentiation response is -5.68% (inactive).

In the case of `Cc1ccc2c(c1)c(=O)c1c3n2CCN(C(=O)CCl)C3CC1` (stereo not given), the percent of DMSO control GFP in assay [1] is 96.3% (inactive). Also, the GFP response vs DMSO was 102% (inactive) in assay [2] and 106% (inactive) in [4]. For the same compound, the percent response of DMSO control in assay [3] is 97% (inactive). Further, in assay [5], the GFP response, % of DMSO is 111% (inactive). The double positive events in [6] was 58.2%. In addition, the vesicle binding response in assay [6] was 198% (inactive). The inhibition in assay [7] was -10.5% (inactive); in assay [11] it was 20.6% (inactive); in assay [15], 1% (inactive). In addition, the superoxide response (% of plate) in [8] was 108% (inactive). In addition, the aptamer binding inhibition in assay [9] is 18% (inactive). Further, the response was -25.7% (inactive) in assay [10] and -19.6% (inactive) in assay [12]. Further, the binding (% of control) in [13] is 96.7% (inactive). The efflux inhibition (fraction of control) in assay [14] was 0.46 (active). Further, in [16], the differentiation response is 0.92% (inactive).

Regarding `c1ccc2[nH]c(-c3cscn3)nc2c1`, in assay [1], the percent of DMSO control GFP is 97.6% (inactive). The GFP response vs DMSO in assay [2] is 103% (inactive); in [4], 123% (inactive). Besides, the percent response of DMSO control in assay [3] was 97.7% (inactive). Further, the GFP response, % of DMSO in assay [5] is 111% (inactive). This compound returned a double positive events in assay [6] of 58.6%. Moreover, in assay [6], the vesicle binding response is 174% (inactive). For the same compound, the inhibition in assay [7] is 2.29% (inactive); in [11] it was 5.36% (inactive); in [15] it was 0% (inactive). In addition, the superoxide response (% of plate) in assay [8] is 85.3% (inactive). For the same compound, the aptamer binding inhibition in assay [9] is -2% (inactive). The response in [10] is -32% (inactive); in [12] it was 1.12% (inactive). Besides, the binding (% of control) in [13] is 108% (inactive). In addition, the efflux inhibition (fraction of control) in assay [14] was 0 (inactive). Moreover, the differentiation response in assay [16] is -2.03% (inactive).

Take `COc1ccc(CNCCC2(C(C)C)CCOC(C)(C)C2)cc1` (stereo not given): the percent of DMSO control GFP in [1] is 99.2% (inactive). Moreover, the GFP response vs DMSO in assay [2] is 107% (inactive); in [4], 88.7% (inactive). Moreover, in [3], the percent response of DMSO control is 101% (inactive). For the same compound, the GFP response, % of DMSO in assay [5] was 97.2% (inactive). Further, the double positive events in assay [6] turned out to be 55.9%. Further, the vesicle binding response in assay [6] is 52.5% (inactive). Besides, the inhibition in assay [7] is -7.72% (inactive); in [11], -2.2% (inactive); in assay [15], -1% (inactive). Further, the superoxide response (% of plate) in [8] was 106% (inactive). Moreover, in assay [9], the aptamer binding inhibition is 3% (inactive). The response is -6.71% (inactive) in [10] and 2.72% (inactive) in [12]. Also, in [13], the binding (% of control) is 97.2% (inactive). For the same compound, in [14], the efflux inhibition (fraction of control) was -0.1 (inactive). The differentiation response in [16] was 0.24% (inactive).

Consider `CCC(C)n1ncn(-c2ccc(N3CCN(c4ccc(OCC5COC(Cn6cncn6)(c6ccc(Cl)cc6Cl)O5)cc4)CC3)cc2)c1=O` (stereo not given), for which the percent of DMSO control GFP in assay [1] was 115% (inactive). The GFP response vs DMSO is 110% (inactive) in assay [2] and 133% (inactive) in [4]. Moreover, the percent response of DMSO control in [3] was 97.1% (inactive). In assay [5], the GFP response, % of DMSO was 102% (inactive). Also, the double positive events in assay [6] stood at 58.2%. In addition, the vesicle binding response in assay [6] was 22.8% (inactive). Also, the inhibition in assay [7] was 3.98% (inactive); in [11] it was -13.8% (inactive); in assay [15], 7% (inactive). The superoxide response (% of plate) in assay [8] is 53.9% (active). Further, in assay [9], the aptamer binding inhibition is 4% (inactive). Also, the response in assay [10] is 8.75% (inactive); in assay [12], 1.4% (inactive). The binding (% of control) in [13] is 99.3% (inactive). Moreover, the efflux inhibition (fraction of control) in assay [14] is 0.55 (active). Further, the differentiation response in assay [16] was 6.49% (inactive).

The values are drawn from PubChem BioAssay.
